Results published in PubChem BioAssay AID1159580 (chemical genetic matrix, 2015).
Several values for one entry are separate records, joined by “and”; a condition that tells them apart may be missing. Equal entries are not always repeated. Among all 5,500 compounds or so, about 2,000 (36%) were called active. Another 18% or so got no clear call; they are omitted. No stated cut-off is given here; in the data, active means normalized growth mostly below about 0.91 (no sharp cut-off); inconclusive means no clear call, values can overlap the other calls; inactive means mostly above about 0.92. This is one part of the list.

Assay: chemical genetic growth profiling, strain panel (AID 1159580);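 further: tested at 20 µM; growth read once vehicle control cultures reached saturation at 30 °C; 1 = growth at the plate median or of vehicle wells; lower values mean less growth of the strain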
Conditions: S. cerevisiae deletion strains, growth OD

Measured: normalized growth

CCCCC(=O)O[C@]1(C(=O)CO)[C@@H](C)CC2C3CCC4=CC(=O)C=C[C@]4(C)[C@@]3(F)C(O)C[C@@]21C (stereo partly drawn)
inactive: locus YAL013W, strain DEP1, active compounds read low 0.968 | locus YAL021C, strain ccr4, active compounds read low 0.982 | locus YAL026C, strain drs2, active compounds read low 1.01 | locus YAL030W, strain snc1, active compounds read low 0.981 | locus YBL061C, strain skt5, active compounds read low 0.978 | locus YBR009C, strain hhf1, active compounds read low 0.99 | locus YBR021W, strain FUR4, active compounds read low 0.986 | locus YBR023C, strain chs3, active compounds read low 0.98 | locus YBR171W, strain sec66, active compounds read low 0.941 | locus YBR229C, strain ROT2, active compounds read low 0.99 | locus YBR231C, strain swc5, active compounds read low 0.948 | locus YBR279W, strain paf1, active compounds read low 0.991 | locus YCL011C, strain gbp2, active compounds read low 0.99 | locus YCL016C, strain dcc1, active compounds read low 1.01 | locus YCL029C, strain bik1, active compounds read low 0.981 | locus YCL069W, strain vba3, active compounds read low 0.989 | locus YCR088W, strain abp1, active compounds read low 0.997 | locus YDL005C, strain med2, active compounds read low 0.972 | locus YDL035C, strain GPR1, active compounds read low 1.03 | locus YDL040C, strain nat1, active compounds read low 0.975 | locus YDL074C, strain BRE1, active compounds read low 0.979 | locus YDL101C, strain DUN1, active compounds read low 0.961 | locus YDL134C, strain PPH21, active compounds read low 1 | locus YDL185W, strain tfp1, active compounds read low 0.97 | locus YDL192W, strain arf1, active compounds read low 0.978 | locus YDR001C, strain nth1, active compounds read low 0.986 | locus YDR069C, strain doa4, active compounds read low 0.968 | locus YDR101C, strain arx1, active compounds read low 0.998 | locus YDR137W, strain rgp1, active compounds read low 0.979 | locus YDR159W, strain sac3, active compounds read low 0.974 | locus YDR162C, strain NBP2, active compounds read low 1.01 | locus YDR195W, strain ref2 0.963 | locus YDR297W, strain sur2, active compounds read low 0.975 | locus YDR318W, strain mcm21, active compounds read low 0.996 | locus YDR334W, strain swr1, active compounds read low 0.988 | locus YDR335W, strain msn5, active compounds read low 0.977 | locus YDR388W, active compounds read low 0.982 | locus YDR392W, strain spt3, active compounds read low 1.07 | locus YDR502C, strain sam2, active compounds read low 0.988 | locus YEL003W, strain gim4, active compounds read low 0.987 | locus YEL037C, strain rad23, active compounds read low 0.991 | locus YEL061C, strain CIN8 (second series), active compounds read low 0.991 | locus YEL061C, strain CIN8, active compounds read low 0.995 | locus YER015W, strain faa2, active compounds read low 0.979 | locus YER016W, strain bim1, active compounds read low 1.02 | locus YER110C, active compounds read low 0.982 | locus YER111C, strain swi4, active compounds read low 0.968 | locus YER155C, strain BEM2 (second series), active compounds read low 0.981 | locus YER155C, strain BEM2, active compounds read low 1.01 | locus YER167W, strain BCK2, active compounds read low 1.01 | locus YFR010W, strain ubp6, active compounds read low 0.95 | locus YGL078C, strain dbp3, active compounds read low 0.99 | locus YGL086W, strain mad1, active compounds read low 0.982 | locus YGL167C, strain pmr1, active compounds read low 0.959 | locus YGL173C, strain kem1, active compounds read low 0.96 | locus YGL227W, strain vid30, active compounds read low 0.97 | locus YGL240W, strain doc1, active compounds read low 0.945 | locus YGL248W, strain PDE1, active compounds read low 0.962 | locus YGL253W, strain hxk2, active compounds read low 0.985 | locus YGR078C, strain PAC10, active compounds read low 0.969 | locus YGR135W, strain pre9, active compounds read low 0.977 | locus YGR252W, strain gcn5, active compounds read low 1.02 | locus YHR013C, strain ard1, active compounds read low 0.996 | locus YHR027C, strain rpn1, active compounds read low 0.986 | locus YHR030C, strain SLT2, active compounds read low 0.991 and 0.976 | locus YHR079C, strain IRE1 (second series), active compounds read low 1 | locus YHR079C, strain IRE1, active compounds read low 0.977 | locus YHR094C, strain hxt1, active compounds read low 0.983 | locus YHR129C, strain ARP1, active compounds read low 0.983 | locus YHR142W, strain chs7, active compounds read low 0.943 | locus YHR200W, strain rpn10, active compounds read low 0.992 | locus YIL066C, strain RNR3, active compounds read low 1.01 | locus YIL073C, strain SPO22, active compounds read low 1.01 | locus YIL125W, strain kgd1, active compounds read low 0.97 | locus YIR030C, strain dcg1, active compounds read low 0.992 | locus YJL092W, strain hpr5, active compounds read low 0.976 | locus YJL095W, strain BCK1 (second series), active compounds read low 0.982 | locus YJL095W, strain BCK1, active compounds read low 0.888 and 0.991 | locus YJL115W, strain asf1, active compounds read low 0.965 | locus YJL129C, strain trk1, active compounds read low 0.943 | locus YJL134W, strain LCB3, active compounds read low 0.994 | locus YJL154C, strain vps35, active compounds read low 0.972 | locus YJL164C, strain tpk1, active compounds read low 0.988 | locus YJL166W, strain qcr8, active compounds read low 0.941 | locus YJL168C, strain set2, active compounds read low 0.983 | locus YJL187C, strain SWE1 (second series), active compounds read low 0.933 | locus YJR043C, strain POL32, active compounds read low 1.03 | locus YJR066W, strain TOR1, active compounds read low 0.958
